Measured values from PubChem BioAssay (NCI).
Compounds without any hit were thinned out: in the full panel of roughly 83,000, 20% have a hit.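 Single-dose data. Exposure time 48 hours. Values below 10 considered active.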 Calls of active or inactive are those of the source.

Key:
Assay in all cases: NCI-60 one-dose screen, 48 h (100 = growth as untreated, 0 = no growth, -100 = all killed)
Conditions in all cases: 10 µM unless noted
EKVX NSCLC = system: EKVX NSCLC
SN12C renal = system: SN12C renal
UO-31 renal = system: UO-31 renal
TK-10 renal = system: TK-10 renal
ACHN renal = system: ACHN renal
CAKI-1 renal = system: CAKI-1 renal
CCRF-CEM leukemia = system: CCRF-CEM leukemia
MOLT-4 leukemia = system: MOLT-4 leukemia
SR leukemia = system: SR leukemia
RPMI-8226 leukemia = system: RPMI-8226 leukemia
OVCAR-8 ovarian = system: OVCAR-8 ovarian
OVCAR-5 ovarian = system: OVCAR-5 ovarian
OVCAR-4 ovarian = system: OVCAR-4 ovarian
SK-OV-3 ovarian = system: SK-OV-3 ovarian
IGROV1 ovarian = system: IGROV1 ovarian
HS 578T breast = system: HS 578T breast
NCI/ADR-RES ovarian = system: NCI/ADR-RES ovarian
T-47D breast = system: T-47D breast
OVCAR-3 ovarian = system: OVCAR-3 ovarian
A498 renal = system: A498 renal

Measured: growth

CC(=O)c1ccc(Nc2nc(SC(C)C)nc(-c3ccccc3)c2C#N)cc1
inactive: EKVX NSCLC 111% | SN12C renal 97% | UO-31 renal 82.1% | TK-10 renal 101% | ACHN renal 86.2% | CAKI-1 renal 88% | CCRF-CEM leukemia 96.1% | MOLT-4 leukemia 96.4% | SR leukemia 91.5% | RPMI-8226 leukemia 95% | OVCAR-8 ovarian 95.7% | OVCAR-5 ovarian 100% | OVCAR-4 ovarian 94.9% | SK-OV-3 ovarian 103% | IGROV1 ovarian 89.7% | HS 578T breast 90.6% | NCI/ADR-RES ovarian 92% | T-47D breast 81%

COc1cc(/C=C/C(=O)c2cc(OC)c(OC)c(OC)c2)ccc1OCc1ccccc1
inactive: EKVX NSCLC 51.6% | SN12C renal 69.7% | UO-31 renal 45.5% | TK-10 renal 153% | ACHN renal 60% | CAKI-1 renal 42% | MOLT-4 leukemia 26.2% | OVCAR-8 ovarian 16.8% | OVCAR-5 ovarian 47% | OVCAR-4 ovarian 41.2% | SK-OV-3 ovarian 88.1% | IGROV1 ovarian 35.3% | HS 578T breast 88.9% | NCI/ADR-RES ovarian 14.4% | T-47D breast 41.8%
active: CCRF-CEM leukemia 4.39% | SR leukemia 6.67% | RPMI-8226 leukemia -12.4%

CN1C(=S)N(C)C2C1NN=C1SC(c3ccccc3)=CC(=O)N12 (stereo not given)
inactive: EKVX NSCLC 80.9% | SN12C renal 96.2% | UO-31 renal 88.3% | TK-10 renal 97.7% | ACHN renal 96.8% | CAKI-1 renal 90.8% | CCRF-CEM leukemia 91% | MOLT-4 leukemia 89.8% | SR leukemia 65.4% | RPMI-8226 leukemia 93.9% | OVCAR-8 ovarian 94.4% | OVCAR-5 ovarian 103% | OVCAR-4 ovarian 85.7% | SK-OV-3 ovarian 102% | IGROV1 ovarian 97.5% | OVCAR-3 ovarian 107% | HS 578T breast 107% | NCI/ADR-RES ovarian 97.6% | T-47D breast 69.5%

O=C1Nc2ccccc2Oc2ccc(S(=O)(=O)CC3CO3)cc21 (stereo not given)
active: SR leukemia 0.309%
inactive: EKVX NSCLC 75.2% | SN12C renal 71.5% | UO-31 renal 65.9% | TK-10 renal 91.6% | ACHN renal 46.4% | CAKI-1 renal 44.1% | CCRF-CEM leukemia 25.7% | MOLT-4 leukemia 42.8% | RPMI-8226 leukemia 44.9% | OVCAR-8 ovarian 64.3% | OVCAR-5 ovarian 85.5% | OVCAR-4 ovarian 70.1% | IGROV1 ovarian 62.3% | HS 578T breast 60.6% | NCI/ADR-RES ovarian 98.2% | T-47D breast 47.5%

COc1cccc(OC)c1-c1nnn(C)c1C(=S)N1CCN(c2ccc([N+](=O)[O-])cc2Cl)CC1
inactive: EKVX NSCLC 83.6% | SN12C renal 93.6% | UO-31 renal 58.7% | TK-10 renal 105% | CAKI-1 renal 78.9% | CCRF-CEM leukemia 91.7% | MOLT-4 leukemia 78% | SR leukemia 87.1% | RPMI-8226 leukemia 77.5% | OVCAR-8 ovarian 95.4% | OVCAR-5 ovarian 91.6% | OVCAR-4 ovarian 91.9% | IGROV1 ovarian 78.1% | OVCAR-3 ovarian 112% | HS 578T breast 95% | NCI/ADR-RES ovarian 93.6% | T-47D breast 101%

Cc1cc2nc3c4cc(Cl)ccc4n(CC(=O)NCCN(C)C)c3nc2cc1C
inactive: EKVX NSCLC 73.8% | SN12C renal 79.8% | TK-10 renal 161% | CAKI-1 renal 53.9% | OVCAR-8 ovarian 55.9% | OVCAR-4 ovarian 95.7% | SK-OV-3 ovarian 106% | IGROV1 ovarian 56.2% | OVCAR-3 ovarian 96.7% | HS 578T breast 71.9% | NCI/ADR-RES ovarian 55.4% | T-47D breast 82%
active: UO-31 renal -83.6% | CCRF-CEM leukemia -14.5% | MOLT-4 leukemia -19.4% | SR leukemia -38% | RPMI-8226 leukemia -27.3% | OVCAR-5 ovarian -16.7%

Nc1cc(-c2c[nH]c3ccccc23)nc2cc(-c3c[nH]c4ccccc34)nn12
inactive: EKVX NSCLC 74.5% | SN12C renal 73% | UO-31 renal 44.2% | TK-10 renal 89.4% | A498 renal 42.3% | CCRF-CEM leukemia 45.4% | MOLT-4 leukemia 34% | SR leukemia 14% | RPMI-8226 leukemia 35.9% | OVCAR-8 ovarian 64.3% | OVCAR-5 ovarian 51% | OVCAR-4 ovarian 65.1% | SK-OV-3 ovarian 139% | IGROV1 ovarian 57.2% | OVCAR-3 ovarian 92.4% | HS 578T breast 81.1% | NCI/ADR-RES ovarian 59% | T-47D breast 68.7%

Cc1nc(-c2cc3ccccc3oc2=O)ccc1C(=O)/C=C/c1ccc(Cl)c(Cl)c1
inactive: EKVX NSCLC 92.1% | SN12C renal 99.8% | UO-31 renal 89.4% | TK-10 renal 117% | ACHN renal 93.1% | CCRF-CEM leukemia 104% | MOLT-4 leukemia 102% | SR leukemia 94.9% | RPMI-8226 leukemia 101% | OVCAR-8 ovarian 99.5% | OVCAR-5 ovarian 113% | OVCAR-4 ovarian 107% | SK-OV-3 ovarian 127% | IGROV1 ovarian 104% | OVCAR-3 ovarian 111% | HS 578T breast 90.7% | NCI/ADR-RES ovarian 105% | T-47D breast 104%

Cc1ccccc1NC(=O)/C=C/c1ccc(OCCOc2ccc3c(C)cc(=O)oc3c2)cc1
inactive: EKVX NSCLC 107% | SN12C renal 91.5% | UO-31 renal 99.6% | TK-10 renal 132% | A498 renal 81.3% | CCRF-CEM leukemia 95.7% | MOLT-4 leukemia 93.2% | SR leukemia 61.3% | RPMI-8226 leukemia 94% | OVCAR-8 ovarian 64.9% | OVCAR-5 ovarian 103% | OVCAR-4 ovarian 75.5% | SK-OV-3 ovarian 77.6% | IGROV1 ovarian 103% | HS 578T breast 61.2% | NCI/ADR-RES ovarian 84.6% | T-47D breast 84.1%
